Bioassay records deposited in PubChem by Johns Hopkins Ion Channel Center.
Sampled rows, rich in hits. Any-hit rate of the full collection: about 1.6%.
KCNQ2 block: inhibitors of rat KCNQ2 potassium channel. 310,000 compounds, 1.1% hits. O88943. AID 2156. B-score at 10 µM. CHO-K1 KCNQ2, FluxOR thallium flux, 20 min; active compounds read low;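 active = fluorescence ratio B-score at most minus 3 library SDs, with starting brightness B-score within 2 library SDs, cut at about -5.5 in these data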
Target sequence (O88943 whole entry, looked up): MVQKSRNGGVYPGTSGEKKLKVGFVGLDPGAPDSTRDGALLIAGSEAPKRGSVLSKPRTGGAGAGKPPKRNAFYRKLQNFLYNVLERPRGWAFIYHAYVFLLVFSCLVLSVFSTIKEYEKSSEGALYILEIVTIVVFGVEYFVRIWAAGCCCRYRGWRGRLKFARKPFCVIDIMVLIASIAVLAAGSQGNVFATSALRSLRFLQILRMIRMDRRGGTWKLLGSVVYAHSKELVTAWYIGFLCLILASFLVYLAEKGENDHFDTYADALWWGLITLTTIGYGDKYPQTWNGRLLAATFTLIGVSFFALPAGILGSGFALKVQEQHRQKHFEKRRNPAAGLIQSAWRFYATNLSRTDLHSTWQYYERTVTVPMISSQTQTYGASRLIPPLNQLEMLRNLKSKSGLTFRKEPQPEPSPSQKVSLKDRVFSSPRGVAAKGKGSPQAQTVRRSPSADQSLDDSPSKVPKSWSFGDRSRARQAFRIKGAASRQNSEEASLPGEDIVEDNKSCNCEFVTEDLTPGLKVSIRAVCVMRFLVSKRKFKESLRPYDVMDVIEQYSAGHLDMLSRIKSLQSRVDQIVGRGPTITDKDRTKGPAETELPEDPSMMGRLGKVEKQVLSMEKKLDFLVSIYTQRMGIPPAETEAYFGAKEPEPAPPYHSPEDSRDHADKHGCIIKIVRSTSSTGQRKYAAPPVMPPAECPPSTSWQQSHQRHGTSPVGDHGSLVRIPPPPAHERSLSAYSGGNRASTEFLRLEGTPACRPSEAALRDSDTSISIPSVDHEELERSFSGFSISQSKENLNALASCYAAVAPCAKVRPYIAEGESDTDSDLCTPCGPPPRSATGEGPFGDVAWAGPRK
KCNQ2 enhance: potentiators of rat KCNQ2 potassium channel. CHO-K1 KCNQ2, FluxOR thallium flux fluorescence; active compounds read high. B-score at 10 µM. 310,000 compounds, 0.54% hits;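 active = fluorescence ratio B-score at least 3 SD of library B-scores, with initial fluorescence B-score within 3 of them, cut at about 5.3 in these data; same plate scores as AID 2156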;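 note: B-score of peak minus minimum over baseline fluorescence ratio after K+ and Tl+ stimulus; positive B-score means potentiation of KCNQ2 with more thallium influx and brighter signal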
Kir21 conf inh: confirmation of mouse Kir2.1 potassium channel inhibitors; shares compounds with KCNQ2 enhance; Kir2.1-expressing cells, FluxOR thallium flux fluorescence; active compounds read low; Tl flux remaining, % of negative control (active compounds read low), % at 10 µM; 2,300 compounds, 41% hits;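 active = Primary-screen hit whose thallium flux fell at least 3 control SD below untreated wells in both duplicates, with normal baseline fluorescence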;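 note: 0% = blank wells without stimulus and 100% = stimulated no-compound controls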
HEK293 ctr: parental HEK293 activity in Kir2.1 inhibitor counter-screen. shares compounds with KCNQ2 enhance. parental HEK293 cells, FluxOR thallium flux fluorescence; 0% = unstimulated blank wells. FluxOR signal as % of negative control (100 = no effect), % at 10 µM. 2,300 compounds, 19% hits. AID 2105;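 active = dye signal at least 3 control SD above or below untreated wells in both duplicates, raw fluorescence within 3, either direction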;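 note: percent is based on the flux ratio of peak minus minimum fluorescence over baseline F0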
CHO-K1 Tl ctr: parental CHO-K1 activity in KCNQ2 potentiator counter-screen; shares compounds with KCNQ2 enhance; parental CHO-K1 cells, FluxOR thallium flux fluorescence; zero = vehicle mean+3SD, 100% = vehicle-minus-blank window; activity increase over 3SD of controls, % at 10 µM; 1,200 compounds, 43% hits; AID 2282;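 active = signal rise of at least 3 SD above the untreated control mean, in both duplicate wells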;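 note: counter screen of KCNQ2 potentiator hits so any rise reflects channel-independent effects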
KCNQ1 pot spec: selectivity of KCNQ2 potentiators: effect on human KCNQ1 | shares compounds with KCNQ2 enhance | CHO KCNQ1 stable, FluxOR thallium flux fluorescence; beyond 3SD, as % of vehicle-control signal | activation over 3SD threshold, % at 10 µM | 1,200 compounds, 28% hits;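 active = fluorescence ratio rise of at least 3 SD of vehicle wells above their mean, in both replicate wells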;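 note: 0% = vehicle mean plus 3 SD and 100% = vehicle minus unstimulated blank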
KCNQ2 pot conf: confirmation of rat KCNQ2 potassium channel potentiators | shares compounds with KCNQ2 enhance | CHO-KCNQ2 cells, FluxOR thallium flux fluorescence | potentiation, less the hit threshold, % at 10 µM | 1,200 compounds, 68% hits | AID 2287;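 active = fluorescence ratio rising 3 SD or more over the vehicle control mean in both replicates, plus primary screen hit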;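 note: peak minus minimum thallium fluorescence divided by baseline after K/Tl stimulus; 0% = vehicle mean plus 3 SD and 100% = vehicle minus unstimulated blank difference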
Kir21 spec: mouse Kir2.1 off-target activity of KCNQ2 potentiators. shares compounds with KCNQ2 enhance. HEK293 Kir2.1, FluxOR thallium flux fluorescence. activity over 3SD threshold, % at 10 µM. 1,200 compounds, 2% hits. AID 2345;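 active = fluorescence ratio rise of at least 3 SD above the vehicle-control mean, seen in both replicates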;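 note: 0% = vehicle mean plus 3 SD and 100% = vehicle minus no-stimulus blank window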
KCNQ2 W236L MoA: potentiates the retigabine-insensitive rat KCNQ2 W236L mutant channel; AID 2558; current increase over 3SD of negative controls (%), active compounds read high, % at 25 µM; shares compounds with KCNQ2 enhance; CHO KCNQ2-W236L, automated patch clamp current; 940 compounds, 10% hits;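 active = current increase at least 3 SD of the untreated controls above them in both duplicate recordings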
* marks the source's active call; other numbers are inactive results; i = inactive; nt = no result given.

SMILES	KCNQ2 block	KCNQ2 enhance	Kir21 conf inh	HEK293 ctr	others
Cc1nc2ccccc2c(=O)n1-c1cccc(NC(=O)c2cccs2)c1	i	0.47	nt	nt
Cn1c(=S)[nH]c2sc3c(c2c1=O)CCC(C(C)(C)C)C3 (configuration not stated)	i	18*	i	467%*	CHO-K1 Tl ctr=-1;KCNQ1 pot spec=-11;KCNQ2 pot conf=85*;Kir21 spec=1.4*;KCNQ2 W236L MoA=i
Clc1cccc(CSc2nnc(-c3sccc3-n3cccc3)o2)c1	i	nt	nt	nt
CC(C)c1ccc(C(C)NC(=S)NC2CCCCC2)cc1 (configuration not stated)	i	16*	i	i	CHO-K1 Tl ctr=-3;KCNQ1 pot spec=-20;KCNQ2 pot conf=39*;Kir21 spec=-42;KCNQ2 W236L MoA=i
CCOC(=O)c1c(S(=O)(=O)NCC(=O)Nc2cccc(C)c2)c(C)n(C)c1C	i	nt	nt	nt
CCCCCCCCCCOC(=O)Cn1c(COc2ccc(OC)cc2)[n+](C)c2ccccc21	i	1.6	i	i
CCc1ccc(-c2cc(C(=O)NCc3ccccn3)c3ccccc3n2)cc1	i	nt	nt	nt
CCc1nc(SCC(=O)N2CCCCCC2)c2c(=O)n(C)c(=O)n(C)c2n1	i	5.5*	i	i	CHO-K1 Tl ctr=-16;KCNQ1 pot spec=5.9*;KCNQ2 pot conf=35*;Kir21 spec=-49;KCNQ2 W236L MoA=i
CC1CCC(C(C)C)C(OC(=O)COC(=O)c2cccn2C)C1 (configuration not stated)	i	nt	nt	nt
Cc1cc(C)c(NC(=O)C(C)c2cccc(C(=O)c3ccccc3)c2)c(C)c1 (configuration not stated)	i	23*	i	i	CHO-K1 Tl ctr=54*;KCNQ1 pot spec=-9;KCNQ2 pot conf=54*;Kir21 spec=-31;KCNQ2 W236L MoA=i
CCN1C(=O)C(CC(=O)Nc2ccc(OC)cc2)N(CCc2ccccc2)C1=S (configuration not stated)	i	nt	nt	nt
Cc1ccc(/C(=N/Nc2nc3ccccc3s2)C2=C(O)c3ccccc3C2=O)cc1	i	0.85	i	i
CCOC(=O)c1c(-c2ccccc2)csc1NC(=S)NC	i	7.8*	i	220%*	CHO-K1 Tl ctr=-4;KCNQ1 pot spec=-22;KCNQ2 pot conf=7.3*;Kir21 spec=-27;KCNQ2 W236L MoA=i
COc1ccc(-c2csc3ncnc(N4CCN(S(=O)(=O)c5cccs5)CC4)c23)cc1	i	nt	nt	nt
Cc1cccc(OCCCn2c(=O)sc3ccccc32)c1	i	nt	nt	nt
O=C(COc1ccc(Br)cc1)N(Cc1ccccc1)c1ccccn1	i	nt	nt	nt
CC(=O)c1c[nH]c(C(=O)NCc2ccccc2Cl)c1	i	nt	nt	nt
Cn1c(=O)[nH]c(=O)c2c1nc1n2CC(COc2ccc3ccccc3c2)O1 (configuration not stated)	i	0.05	nt	nt
CC(=O)[C@@]1(O)CC[C@H]2[C@@H]3CCC4=CC(=O)CC[C@]4(C)[C@H]3CC[C@@]21C	i	0.03	nt	nt
CCN(CC)CCNC(=O)c1cc2cc(Br)ccc2s1	i	0.23	nt	nt
N=c1n(Cc2ccccc2)c2ccccc2n1Cc1ccccc1	i	0.8	nt	nt
COc1ccc(C(O)(CCC(C)C)C(CN2CCOCC2)c2ccc(Cl)cc2)cc1 (configuration not stated)	i	6.4*	i	i	CHO-K1 Tl ctr=-24;KCNQ1 pot spec=46*;KCNQ2 pot conf=-4;Kir21 spec=-30
OC(CNCc1ccco1)Cn1c2ccccc2c2ccccc21 (configuration not stated)	i	nt	72%*	i
COc1ccc(OCC(=O)NNC(=O)C(=O)Nc2cc(OC)ccc2OC)cc1	i	11*	i	264%*	CHO-K1 Tl ctr=42*;KCNQ1 pot spec=-5;KCNQ2 pot conf=8.0*;Kir21 spec=-26;KCNQ2 W236L MoA=i
CC1CCN(CCc2nc3cc(NC(=O)COc4ccc(Cl)cc4)ccc3n2C)CC1	i	0.08	nt	nt
SMILES	KCNQ2 block	KCNQ2 enhance	Kir21 conf inh	HEK293 ctr	others
Cc1cccc(Cn2c(-c3ccc[nH]c3=O)nc3ccccc32)c1	i	0.12	nt	nt
O=C(Cn1ncc2c3ccccc3n(Cc3ccccc3)c2c1=O)N1CCN(c2ncccn2)CC1	i	4.7	nt	nt
C/C(=N\NC(=O)C(=O)Nc1cccc(Cl)c1C)c1ccncc1	i	nt	nt	nt
COc1cc(S(=O)(=O)N2CCN(C(=O)c3ccccc3)CC2)c(OC)cc1Br	i	0.24	nt	nt
O=C(c1ccc(Br)cc1)N1CCN(Cc2ccccc2)CC1	i	nt	nt	nt
COc1ccc(Nc2ncc3c(n2)CC(c2ccc(OC)cc2)CC3=O)cc1 (configuration not stated)	i	0.92	nt	nt
O=C(O)c1ccccc1NC(c1ccccc1)c1ccc(Cl)cc1 (configuration not stated)	i	5.9*	i	i	CHO-K1 Tl ctr=-11;KCNQ1 pot spec=16*;KCNQ2 pot conf=-7;Kir21 spec=-42
CCCn1c(=N)n(CC(O)c2ccc(C)cc2)c2ccccc21 (configuration not stated)	i	0.93	60%*	i
O=[N+]([O-])c1cc(Cl)cc(/C=N/NC(=S)Nc2ccc(S(=O)(=O)N3CCOCC3)cc2)c1O	i	18*	i	i	CHO-K1 Tl ctr=3.6*;KCNQ1 pot spec=-6;KCNQ2 pot conf=39*;Kir21 spec=-30;KCNQ2 W236L MoA=3.7%*
CCOC(=O)c1cnc2c(C)cccc2c1NCCc1ccc(OC)c(OC)c1	i	nt	i	i
COc1cc(CCC(=O)OCC(=O)N2CCc3ccccc32)cc(OC)c1OC	i	0.16	nt	nt
COc1ccc2oc(=N)c(C(=O)Nc3cccc(C)c3C)cc2c1	i	nt	nt	nt
CCCc1cc(C(=O)N2CCC(n3nccc3NC(=O)c3ccc(OC)cc3)CC2)no1	i	nt	nt	nt
O=C(/C=C/c1cccc(Cl)c1)NCCCN1CCOCC1	i	0.66	nt	nt
NC1=NC[C@H](c2ccccc2)N1CCCCC1CCCCC1	i	nt	38%*	i
COC(=O)c1cc(S(=O)(=O)N2CCCC2=O)c(Cl)cc1Cl	i	nt	nt	nt
CCCCOC(=O)Nc1ccc(S(=O)(=O)Nc2onc(C)c2C)cc1	i	0.3	nt	nt
COCCn1c(C)cc(C(=O)CSc2nc(C)cc(C)c2C#N)c1C	i	nt	nt	nt
COc1ccccc1C(=O)Nc1ccc(N2CCCCC2)cc1	i	nt	nt	nt
Cc1c[nH]c2cccc(OCC(CNC(C)(C)C)OC(=O)c3ccccc3)c12 (configuration not stated)	i	nt	nt	nt
c1ccc(-c2nc3ccccc3[nH]2)cc1	i	1.3	nt	nt
N#CC1=C(N)NC(SCC(=O)c2ccc(Cl)cc2)=C(C#N)C12CCCC2	i	nt	nt	nt
Cc1ccc(-c2nnn(CC(=O)N(CCN3CCOCC3)C(C(=O)NC(C)(C)C)c3ccco3)n2)cc1 (configuration not stated)	i	nt	nt	nt
Cc1ccc(Cl)cc1NC(=O)C1CC1c1ccccc1 (configuration not stated)	i	6.2*	i	i	CHO-K1 Tl ctr=-14;KCNQ1 pot spec=-13;KCNQ2 pot conf=-1;Kir21 spec=-39;KCNQ2 W236L MoA=i
COc1ccc(CN(C)CC2CCCN(CCc3ccc(F)cc3)C2)cc1OC (configuration not stated)	i	nt	62%*	i
